Experimental findings from PubChem BioAssay AID485364 (National Center for Advancing Translational Sciences (NCATS), 2010) are described below.

Hit rate of the full screen: of about 360,000 compounds, about 11,000 (3.1%) were called active. Where a call stands in place of a potency, no number is given. Another 4% or so got no clear call; they are omitted. Calls follow the shape of the dose curve; as a rule, active = well fitted inhibition curve with a large enough effect; inconclusive = small, poorly fitted or top-dose-only effect; inactive = no such curve, though single readings can be large or run the other way. Many of the other results were omitted from the sample, so actives are more common in it than they were.
Potency is read from the fitted curve at half-maximal effect.

The target in the experiment is Schistosoma mansoni thioredoxin glutathione reductase (TGR) (UniProt Q962Y6). In words: qHTS Assay for the Inhibitors of Schistosoma Mansoni Peroxiredoxins. Also: nearly all actives have a fitted effect of over 60% in size. As to conditions: purified TGR, DTNB reduction, TNB absorbance 405 nm; series mostly up to 114 µM. In outline:
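Kinetic colorimetric format: TGR-catalysed, NADPH-driven DTNB reduction monitored via TNB absorbance. Enzyme dispensed at 20 nM; compound exposure 15 min at room temperature before reaction start.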
In general terms: In qHTS, concentration-response curves come from the screen itself.
As to `CCCCn1c(CNC(=O)C23CC4CC(CC(C4)C2)C3)nnc1SCC(=O)Nc1ccc(C)cc1`, the Potency entry is “inactive”.

In the case of `CCCC(NC(=O)c1ccco1)c1nc2ccccc2[nH]1` (stereo not drawn), the Potency entry is “inactive”.

Consider `CCC(c1nnnn1Cc1ccco1)N(CCc1ccccc1)Cc1cc2cccc(C)c2[nH]c1=O` (stereo not drawn), for which the Potency is 22.4 µM (active).

With `O=C(NN1C(=O)C2C3C=CC(O3)C2C1=O)c1ccncc1` (stereo not drawn), the Potency is 20 µM (active).

Consider `Cc1ccccc1CN1C[C@@H]2C[C@@H](c3ccc4nsnc4c3)N3CCC[C@@]23C1=O`, for which the Potency entry is “inactive”.

In the case of `CCOc1ccc(N(C)S(=O)(=O)c2cc(-c3cnc(C)o3)ccc2OC)cc1`, the Potency entry was “inactive”.

Consider `O=C(C1CCCN(S(=O)(=O)c2cccc3nonc23)C1)N1CCN(c2ccccc2F)CC1` (stereo not drawn), for which the Potency result was “inactive”.

On to `COc1ccc(CN2C(=O)C(C)S/C2=N/N=C/c2ccco2)cc1` (stereo not drawn), for which the Potency entry was “inactive”.

As for `Cc1ccc2onc(CC(=O)N3CCN(c4ccc(Cl)cc4)CC3)c2c1`, the Potency entry was “inactive”.

For `COc1cccc(CN2CCc3nc(SCC(=O)Nc4ccccc4)[nH]c(=O)c3C2)c1`, the Potency result was “inactive”.

For `COc1ccc(C(=O)CSc2c(C(C)C)cnc3c2c(=O)n(C)c(=O)n3C)cc1`, the Potency result is “inactive”.

Regarding `CCOC(=O)c1cc(NC(=O)c2ccc(F)cc2)c(=O)n2c1oc1ccccc12`, the Potency entry is “inactive”.

Turning to `Cc1ccc(Cl)cc1NC(=O)/C(C#N)=C\c1cn(Cc2ccc(F)cc2)c2ccccc12`, the Potency result was “inactive”.

`CCOc1ccc(CNCCSc2nnnn2C)cc1`: the Potency entry was “inactive”.

`Cc1ccc(Cl)cc1N1CCN(C(=O)c2cnc3c(-c4ccc(F)cc4)c(C)nn3c2C)CC1`: the Potency result was “inactive”.

With `Cc1[nH]n(C)c(=O)c1C(=O)c1c(-c2c(Cl)cccc2Cl)noc1C`, the Potency is 25.1 µM (active).

Regarding `CCOc1ccc(NC(=O)c2c(NC(=O)Cc3ccccc3)sc3c2CCC(C)C3)cc1` (stereo not drawn), the Potency result was “inactive”.

As for `COc1ccc(CCN2C(=O)C(C)=C(C)C2=O)cc1OC`, the Potency entry is “inactive”.

In the case of `COc1ccc(OC)c(NC(=S)N2CCc3ccccc3C2)c1`, the Potency entry is “inactive”.

Regarding `CCOc1cc(/C=C(\C#N)C(=O)Nc2ccccc2C)ccc1OCc1cc(=O)n2nc(CC)sc2n1`, the Potency result is “inactive”.

For `COC(=O)c1ccccc1NC(=O)c1ccc2c(=O)n3c(nc2c1)CCCCC3`, the Potency result is “inactive”.

Consider `CC(=O)Nc1ccc(S(=O)(=O)N2CCSCC2)cc1`, for which the Potency result was “inactive”.

Regarding `O=C(CN1C(=O)COc2ccccc21)Nc1ccc(F)cc1`, the Potency was 70.8 µM (active).

In the case of `CCc1nc2cccnc2n1-c1ccc(C(=O)O)cc1`, the Potency is 44.7 µM (active).

Take `O=C(CSc1nnnn1-c1ccccc1)NCc1ccco1`: the Potency is 79.4 µM (active).

On to `COc1cc(OC)c(N(C)C(=O)c2cc3c(=O)oc4ccccc4c3s2)cc1Cl`, for which the Potency result was “inactive”.

Regarding `Cc1ccc2c(=O)c(C(=O)c3ccc(Cl)cc3)cn(CC(=O)NC3CCCCC3)c2n1`, the Potency entry is “inactive”.

For `COc1ccc(CCNC(=O)c2ccc3c(c2)sc2nc(-c4ccc(C)cc4)cn23)cc1OC`, the Potency result is “inactive”.

Consider `COC(=O)C1=C(C)N(C(C)c2ccccc2)C(=O)/C1=C\c1ccco1` (stereo not drawn), for which the Potency is 31.6 µM (active).

Regarding `CN(C)CCOC(=O)C(c1ccccc1)C1(O)CCCC1` (stereo not drawn), the Potency result was “inactive”.

In the case of `CC(OC(=O)c1ccc2noc(-c3ccccc3)c2c1)C(N)=O` (stereo not drawn), the Potency was 35.5 µM (active).

Consider `O=C(Cn1ncc2c3ccccc3n(Cc3ccccc3)c2c1=O)NCc1ccccn1`, for which the Potency result is “inactive”.

Turning to `O=C(CCc1cn(Cc2ccc(F)cc2)c2ccccc12)NC1CCCCC1`, the Potency result was “inactive”.

As to `CCOCCCNC(=S)Nc1ccc2nc(N3CCN(CC)CC3)cc(C)c2c1`, the Potency is 50.1 µM (active).

For `COc1ccc(C(CNC(=O)c2ccc(S(=O)(=O)Nc3ccccc3F)cc2)N(C)C)cc1` (stereo not drawn), the Potency result was “inactive”.

As to `Cc1cccc(OP(=O)(Nc2c(C)n(C)n(-c3ccccc3)c2=O)Oc2cccc(C)c2)c1`, the Potency entry is “inactive”.

Turning to `CN(C)c1ccc(NC(=O)CSc2nc(-c3ccco3)cc(C(F)(F)F)n2)cc1`, the Potency result is “inactive”.

Turning to `c1ccc(-n2nnnc2N2CCOCC2)cc1`, the Potency entry is “inactive”.

Regarding `Fc1ccccc1/C=C1\CCCC2=C1Nc1ncnn1C2c1ccccc1F` (stereo not drawn), the Potency was 1.26 µM (active).

For the compound `O=C(c1cc(-c2ccc(Cl)s2)nc2ccccc12)N1CCOCC1`, the Potency entry was “inactive”.

On to `CC(C)CCN1CCN(Cc2ccc(C(F)(F)F)cc2)CC1CCO` (stereo not drawn), for which the Potency result was “inactive”.

Consider `C=C(C)Cn1c(SCC(=O)NCc2ccco2)nc2sc3c(c2c1=O)CCC3`, for which the Potency was 44.7 µM (active).

Consider `CCOC(=O)C1CCN(c2nc3c(S(=O)(=O)c4ccc(CC)cc4)nnn3c3ccc(Cl)cc23)CC1`, for which the Potency result is “inactive”.

On to `CCOC(=O)c1c(NC(=O)/C=C/c2ccco2)sc(C)c1C`, for which the Potency is 35.5 µM (active).

Consider `CCOc1ccccc1NC(=O)CN1CCN(S(=O)(=O)c2ccc(Br)cc2)CC1`, for which the Potency entry was “inactive”.

Regarding `Cc1ccc(CN2CCC(CNC(=O)c3cnn(-c4ccc(C)cc4)c3C3CCN(C(=O)OC(C)(C)C)CC3)CC2)cc1`, the Potency entry is “inactive”.

As to `COc1cccc2c1CCC(NC(C)=O)C2=O` (stereo not drawn), the Potency entry is “inactive”.

As to `CCc1nn(CC(=O)Nc2cc(C)cc(C)c2)c(=O)c2cc3sccc3n12`, the Potency result is “inactive”.

As to `COc1ccc(-c2nn3c(-c4ccc(OC)cc4)nnc3c3ccccc23)cc1`, the Potency entry was “inactive”.

As to `CCc1nn(CC(=O)N2CCN(c3cccc(C(F)(F)F)c3)CC2)c(=O)c2cc3occc3n12`, the Potency result was “inactive”.

For the compound `CSc1ccc(CCNC(=O)c2ccc3c(c2)nc2n3CCOC2)cc1`, the Potency result is “inactive”.

With `CCNC(=O)c1cc2n(n1)CCCN(Cc1ccc(C)cc1)C2=O`, the Potency result is “inactive”.

As for `COC(=O)CN1C(=S)N(c2ccccc2)C(=O)C1CC(=O)Nc1ccc(Cl)cc1` (stereo not drawn), the Potency entry was “inactive”.

Consider `Cc1ccc(N2C(=O)C3C(c4ccccc4)(C2=O)C3(c2ccccc2)c2ccccc2)cc1` (stereo not drawn), for which the Potency entry is “inactive”.

For `COc1ccccc1CN1CCC(CNC(=O)c2cnn(-c3ccccc3Cl)c2C2CCN(C(=O)OC(C)(C)C)CC2)CC1`, the Potency result was “inactive”.

Regarding `CCc1ccc(NC(=O)CSc2nnc(-c3cnccn3)n2Cc2ccco2)cc1`, the Potency was 39.8 µM (active).

Take `CCOC(=O)c1scc(-c2ccccc2)c1S(=O)(=O)Nc1ccccc1F`: the Potency entry was “inactive”.

On to `O=C(NNC(=O)c1ccc(-n2cncn2)c([N+](=O)[O-])c1)c1ccccc1`, for which the Potency entry is “inactive”.

With `CC1=C(C/C=C(\C)CCCC(C)CCCC(C)CCCC(C)C)C(=O)c2ccccc2C1=O` (stereo not drawn), the Potency is 28.2 µM (active).

For the compound `CN(C)CCCn1c(-c2ccc(Cl)cc2)csc1=Nc1ccccc1`, the Potency entry was “inactive”.

With `Cc1nnc(SCC(=O)NC2CCCC2)s1`, the Potency entry is “inactive”.

Turning to `Cc1nc2sc(C)c(C)n2c(=O)c1S(=O)(=O)NCCc1ccc(Cl)cc1`, the Potency result is “inactive”.

On to `COc1ccc(N2C(=O)CC(Nc3ccc(F)cc3)C2=O)c([N+](=O)[O-])c1` (stereo not drawn), for which the Potency entry is “inactive”.

As to `COc1ccc(N2C(=O)CNC2=S)cc1`, the Potency entry was “inactive”.

Regarding `O=C(CC1C(=O)NCCN1Cc1ccc(-c2ccccc2)cc1)NCC1CCOCC1` (stereo not drawn), the Potency entry is “inactive”.

With `CC(C)CN1CCNC(=O)C1CC(=O)N(C)CC1CCOCC1` (stereo not drawn), the Potency entry is “inactive”.

Regarding `Cc1cccc(NC(=O)c2nnn(CC(=O)Nc3ccc(C(C)C)cc3)c2N)c1C`, the Potency result is “inactive”.

As for `COc1ccc(CCNC(=O)CCc2c(C)nc3c(c(C)nn3-c3ccc(C)c(C)c3)c2C)c(OC)c1OC`, the Potency entry is “inactive”.

Turning to `O=C(CS(=O)(=O)c1ccccc1)Nc1ccc(S(=O)(=O)Nc2ccccn2)cc1`, the Potency result was “inactive”.

Regarding `CCc1cccc(C)c1NC(=O)COC(=O)CNC(=O)c1cccs1`, the Potency entry was “inactive”.

As to `CSc1ncccc1C(=O)Nc1ccc(C)cn1`, the Potency result is “inactive”.

Regarding `Cc1ccc(Nc2c(-c3ccc(C)s3)nc3ccccn23)cc1`, the Potency entry is “inactive”.

Turning to `COc1ccc(C(=O)CC2C(=O)N(C)C(=O)N(C)C2=O)cc1`, the Potency was 25.1 µM (active).

For `O=C(Nc1ccccc1)/C(=C\c1ccco1)NC(=O)c1ccco1`, the Potency was 10 µM (active).

In the case of `CCOCCCn1c(SCC(=O)Nc2ccc(CC)cc2)nc2ccccc2c1=O`, the Potency result is “inactive”.

In the case of `CCOC(=O)c1ccc(NC(=O)C2CCN(S(=O)(=O)c3ccc4c(c3)CCCC(=O)N4)CC2)cc1`, the Potency entry was “inactive”.

Regarding `NC(=O)CC[C@@H]1NC(=O)[C@H](CO)NC(=O)c2cc([N+](=O)[O-])cc(I)c2NCC[C@@H](C(N)=O)NC1=O`, the Potency entry is “inactive”.

Take `Cc1nnc(NC(=O)CCCOc2ccccc2)s1`: the Potency result was “inactive”.

Regarding `O=C(NCC1COc2ccccc2O1)C1(c2ccccc2)CCCC1` (stereo not drawn), the Potency result was “inactive”.

For the compound `Cc1ccc(N2C(=O)CC(N3CCSCC3)C2=O)c(C)c1` (stereo not drawn), the Potency is 50.1 µM (active).

As for `COC(=O)CN(C(=S)Nc1ccc(Cl)cc1)C1CC(=O)N(c2ccc(OC)cc2)C1=O` (stereo not drawn), the Potency entry is “inactive”.

Turning to `CC(C)N(Cc1nnc(-c2ccccc2Br)o1)C(=O)c1cc(Cl)nc2ccccc12`, the Potency result was “inactive”.

As to `COc1cc(NC(=O)c2nc3ccccc3nc2C)cc(OC)c1OC`, the Potency entry was “inactive”.

For `C(=N\Nc1ccc2ccccc2n1)/c1ccc2c(c1)OCO2`, the Potency result was “inactive”.

As to `CCOC(=O)c1ccccc1NC(=O)CCc1c(C)nc2c(c1C)c(=O)n(C)c(=O)n2C`, the Potency result was “inactive”.

For `Cc1ccc(-n2c(=O)c3cccnc3n2CC(=O)Nc2ccccc2C(F)(F)F)cc1C`, the Potency result was “inactive”.

For `Cc1cc(C)cc(NS(=O)(=O)c2ccc(-c3cc(C)no3)s2)c1`, the Potency result is “inactive”.

Take `COc1ccccc1C(=O)NCCn1cc(SCc2ccccc2Cl)c2ccccc21`: the Potency result was “inactive”.

With `O=C(CN1C(=O)CCn2nc(-c3ccccc3)cc21)NCc1ccccc1`, the Potency result was “inactive”.

In the case of `Cc1oc2ncnc(N3CCCCC3)c2c1C(=O)N1CCN(c2cccc(Cl)c2)CC1`, the Potency result was “inactive”.

For the compound `O=C(CNC(=O)c1ccccc1)Oc1ccc([N+](=O)[O-])cc1`, the Potency is 11.2 µM (active).

Regarding `O=C(Nc1ccc(CN2CCOCC2)cc1)c1cc(Cl)ccc1Cl`, the Potency entry was “inactive”.

Turning to `COc1ccc(N(C)C(=O)CCS(=O)(=O)c2cccc3nsnc23)cc1`, the Potency entry was “inactive”.

Take `COc1cc2c(=O)c(S(=O)(=O)c3ccc(C(C)C)cc3)cn(Cc3ccccc3C)c2cc1OC`: the Potency result was “inactive”.

Turning to `COc1ccc(NC(=O)CN(C)C(=O)c2n[nH]c3ccccc23)cc1`, the Potency entry was “inactive”.

`O=C(CC1C(=O)NCCN1CC(c1ccccc1)c1ccccc1)NCC1CCOCC1` (stereo not drawn): the Potency entry is “inactive”.

For the compound `CC(=O)Nc1ccc(S(=O)(=O)NC2(C(F)(F)F)C(=O)NC(C)=C2C#N)cc1` (stereo not drawn), the Potency was 39.8 µM (active).

As for `CCCCn1c(SCC(=O)N2CCCC2=O)nc2cc(S(N)(=O)=O)ccc21`, the Potency result is “inactive”.
